JMJD2A Tudor: blocks the human JMJD2A Tudor domain; 4.4% of 390,000 active; Potency, µM (top dose mostly 114 µM), inactives show top-dose activity change, negative = inhibition, usual class: inhibitors; O75164; AID 504339; AlphaScreen JMJD2A-Tudor / H3K4me3 peptide binding; also: % is scaled to controls: 0 for no effect and ±100 for the full control effect; nearly all actives have a fitted effect of over 50% in size
HP1b chromo inh: blocks HP1-beta chromodomain binding to methylated histone tails; P83916; AlphaScreen HP1-beta / biotin-H3K9me3 peptide binding; Potency, µM (titrated, usually from 114 µM), inactives show at the top dose activity change, negative = inhibition, usual class: inhibitors; 0.56% of 390,000 active; also: nearly all actives have a fitted effect of over 70% in size
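Compound inhibition of the preformed complex between 50 nM HP1-beta and 50 nM biotinylated H3K9me3 peptide was read by AlphaScreen. Buffer was PBS pH 7.4 with 0.01% Tween-20. Incubations ran 30 min at room temperature, with 10 ug/mL donor/acceptor beads.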
L3MBTL1 block: inhibitors of human L3MBTL1; Potency, µM (highest dose often 57.1 µM), for inactives: top-dose activity, negative = inhibition, actives largely listed as inhibitors; AID 485360; 0.66% of 230,000 active; AlphaScreen L3MBTL1–H3K9me1 peptide binding; also: % is scaled to controls: 0 for no effect and ±100 for the full control effect; nearly all actives have a fitted effect of over 60% in size
Target sequence (Q9Y468 whole entry, looked up): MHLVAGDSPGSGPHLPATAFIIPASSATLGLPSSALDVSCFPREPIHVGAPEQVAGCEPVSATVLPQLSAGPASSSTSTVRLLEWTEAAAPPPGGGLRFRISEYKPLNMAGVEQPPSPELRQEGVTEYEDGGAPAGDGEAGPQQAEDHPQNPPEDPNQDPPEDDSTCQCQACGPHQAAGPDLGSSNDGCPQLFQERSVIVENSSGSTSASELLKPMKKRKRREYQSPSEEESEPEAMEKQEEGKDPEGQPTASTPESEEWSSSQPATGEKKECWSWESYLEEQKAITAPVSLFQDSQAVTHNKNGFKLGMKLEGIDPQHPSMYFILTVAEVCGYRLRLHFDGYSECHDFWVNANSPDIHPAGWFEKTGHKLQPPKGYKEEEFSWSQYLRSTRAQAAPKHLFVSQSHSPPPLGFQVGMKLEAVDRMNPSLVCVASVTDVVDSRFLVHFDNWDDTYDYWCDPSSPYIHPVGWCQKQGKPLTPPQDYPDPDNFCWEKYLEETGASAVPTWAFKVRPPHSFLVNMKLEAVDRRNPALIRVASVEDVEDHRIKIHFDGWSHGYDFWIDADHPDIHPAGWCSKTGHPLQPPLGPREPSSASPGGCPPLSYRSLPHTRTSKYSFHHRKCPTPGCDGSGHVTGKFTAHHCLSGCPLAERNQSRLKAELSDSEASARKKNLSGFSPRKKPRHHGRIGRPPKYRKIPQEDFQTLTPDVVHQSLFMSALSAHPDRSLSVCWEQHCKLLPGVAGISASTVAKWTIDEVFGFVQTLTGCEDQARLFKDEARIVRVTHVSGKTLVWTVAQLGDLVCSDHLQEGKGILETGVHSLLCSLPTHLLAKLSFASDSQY
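Read-out is AlphaScreen signal from streptavidin donor and nickel chelate acceptor beads (10 ug/mL final each) bridging L3MBTL1 (50 nM) and biotinylated K9-monomethylated H3(1-15) peptide (75 nM), after 30 min compound exposure at room temperature.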
G9a block: inhibitors of human histone lysine methyltransferase G9a | Q96KQ7 | G9a H3K9 monomethylation, AlphaScreen, 2 h | Potency, µM (series often up to 102 µM), inactives show at the highest dose activity, negative = inhibition, hits mostly inhibitors | 8.8% of 350,000 active | AID 504332; also: % is scaled to controls: 0 for no effect and ±100 for the full control effect; nearly all actives have a fitted effect of over 75% in size
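G9a (20 nM) preincubated 15 min RT with compounds, then 500 nM biotinylated H3K9 peptide and 20 uM SAM added; 2 h RT reaction. Monomethyl-H3K9 product detected by AlphaScreen with anti-H3K9me1 antibody, streptavidin donor and anti-rabbit IgG acceptor beads.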
GLS inhibitor: blocks human kidney-isoform glutaminase activity; O94925; GLS enzymatic activity, qHTS titration; Potency, µM (series often up to 45.5 µM), inactives show top-dose activity change, negative = inhibition, actives largely listed as inhibitors; 0.21% of 410,000 active; AID 624170; also: % is scaled to controls: 0 for no effect and ±100 for the full control effect
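Glutamate formation by hKGA was monitored fluorometrically using coupled glutamate oxidase, HRP and Amplex Red. Substrate was added as 1 mM L-glutamine solution; incubation was 30 min at RT after an initial read.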
BAZ2B inh: blocks human BAZ2B; Potency, µM (highest dose often 114 µM), for the others: top-dose activity change, negative = inhibition, actives largely listed as inhibitors; AlphaScreen BAZ2B-H3K14Ac peptide displacement; AID 504333; 4.4% of 360,000 active; Q9UIF8; also: % is scaled to controls: 0 for no effect and ±100 for the full control effect; nearly all actives have a fitted effect of over 60% in size
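Complex of BAZ2B and biotin-H3K14Ac (50 nM apiece) forms over 30 min at RT, then faces library compounds up to 110 uM for another 30 min; AlphaScreen beads added, 20 min dark incubation, luminescence read.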
* hit, by the source's call; ? = inconclusive; · = not tested or not shown; [ ] = dose if it differs, or a comment. Compounds with a hit are over-represented: about 10% of the library has one in this group of screens. Calls follow the shape of the dose curve; as a rule, active = well fitted curve in the direction sought with a large enough effect; inconclusive = small, poorly fitted or top-dose-only effect, or another doubt; inactive = no such curve, though single readings can be large; an effect the other way counts as inactive or inconclusive. Potency is read from the fitted curve at half-maximal effect.

SMILES | JMJD2A Tudor | HP1b chromo inh | L3MBTL1 block | G9a block | GLS inhibitor | BAZ2B inh
N#Cc1nc(-c2ccc(COc3ccccc3)o2)oc1N1CCN(c2ccccc2)CC1 | -14.2% | 18.2% | · | ? | -3.3% | ?
O=C(O)c1cc(NCc2ccc3c(c2)OCO3)ccc1N1CCOCC1 | 7.4% | -2.1% | -6.5% | ? | · | 1.8%
Cc1c(C(=O)N(C)C2CCCCC2)sc2nc3ccc(N)cc3n12 | · | · | · | 25.1µM* | · | ·
CCCn1c2ccccc2c2cnn(CC(=O)N3CCC(C)CC3)c(=O)c21 | -5.9% | 30.9% | · | -21.9%[59 µM] | -7.8% | 0.3%
CCN1CCCC1CNCc1ccccc1OCc1ccc(F)cc1 (stereo not given) | -30.9% | 30.1% | · | 56.2µM* | 0.0% | -31.0%
CS(=O)(=O)c1ccc(C(=O)N2CC(=O)Nc3ccccc32)cc1 | 3.1% | 25.1% | · | 50.1µM* | 4.5% | -3.8%
S=C(NN=Cc1ccccn1)N(Cc1ccccn1)Cc1ccccn1 | 20µM* | ? | · | · | 29.5% | ·
O=C(CC1C(=O)NCCN1Cc1cccc(Oc2ccccc2)c1)NCCc1cnccn1 (stereo not given) | -25.2% | 42.3% | 0.6% | · | 2.9% | -9.6%
Nc1cc(N)cc(-c2nc3ccccc3[nH]2)c1 | ? | -36.2% | -23.6% | 22.4µM* | 2.3% | 44.7µM*
CCn1c(=O)c2sccc2n2c(CCCC(=O)Nc3ccc(Oc4ccccc4)cc3)nnc12 | 5.9% | 46.1% | · | 4.7%[59 µM] | 6.3% | -0.4%
COc1ccc(NC(=O)CN(c2cc(C)cc(C)c2)S(=O)(=O)c2c(C)noc2C)cc1Cl | -23.0% | 3.5% | · | 9.9%[59 µM] | -10.3% | ·
CN1CCc2c(sc3c2C(=O)NC(c2cn(Cc4ccccc4)c4ccccc24)N3)C1 (stereo not given) | 39.8µM* | ? | -11.2% | ? | ? | 44.7µM*
COc1ccc(CNC(=O)COC(=O)C2CC2C)cc1OC (stereo not given) | -7.6% | 22.8% | 2.0% | 14.1µM* | -8.3% | 7.9%
O=C(Cn1cc(C(=O)c2cccs2)c2ccccc21)Nc1ccc(Br)cc1 | -5.5% | 8.8% | · | -9.1%[59 µM] | -4.9% | -3.9%
CCCN(C(=O)C1CCN(S(=O)(=O)c2c(C)noc2/C=C/c2ccc(C)cc2)CC1)c1ccccc1F | -25.2% | 15.1%[57 µM] | · | 20.1%[59 µM] | 3.9% | -2.3%
COc1ccc(/C=C/C(=O)Oc2cccc(/C=N/NC(=O)COc3c(C)cccc3C)c2)cc1 | 2.5% | 19.7% | -1.9% | -80.4%[12.7 µM] | 11.7% | 100µM*
Cn1c(=O)c(-c2ccccc2)c(O)c2ccccc21 | -6.2% | 40.8% | · | 10.9% | 21.0% | -5.3%
O=C(CC12CC3CC(CC(C3)C1)C2)NC(=S)N1CCCCC1 | -17.6% | ? | -2.4% | 11.2µM* | 10.8% | -5.0%
Cc1ccc(OCc2n[nH]c(=S)n2Cc2ccccc2)cc1 | -27.8% | 19.5% | -2.4% | ? | 29.2% | -19.9%
COc1ccc(C2CC(=O)NC(NC(=O)c3ccc(Br)cc3)=N2)c(OC)c1OC (stereo not given) | -4.6% | 38.9% | · | -5.6%[59 µM] | -2.7% | -1.9%
O=C1CN(S(=O)(=O)c2cccc(C(=O)O)c2)c2ccccc2N1 | -6.9% | 6.7% | · | 50.1µM* | 4.5% | 4.8%
CC(=O)Nc1nc(N)n(-c2ccccc2)n1 | -33.8% | 4.8% | · | -15.7%[59 µM] | -6.3% | ?
CCOc1ccc(/C(O)=C2/C(=O)C(=O)N(c3ncccn3)C2c2ccc(Cl)cc2)cc1 (stereo not given) | -19.7% | 18.6% | · | 50.1µM* | 22.7% | ?
COC(=O)CS(=O)(=O)c1nnc([C@H](Cc2ccccc2)NC(=O)OC(C)(C)C)o1 | 79.4µM* | 4.4% | 4.4% | ? | 8.9% | 6.6%
CC(=O)/C(=N\Nc1ccc(C)cc1)Sc1nncn1C | ? | 14.3%[57 µM] | 1.6% | 8.91µM* | 0.0% | -5.0%
SMILES | JMJD2A Tudor | HP1b chromo inh | L3MBTL1 block | G9a block | GLS inhibitor | BAZ2B inh
Cc1ccccc1OCc1nnc(SCc2cc(=O)c3ccc(C)c(C)c3[nH]2)n1C | -13.3% | 24.9%[57 µM] | · | 13.1%[59 µM] | 0.0% | 4.7%
S=C(NCc1cccs1)Nc1ccccc1 | 2.8% | 23.3% | 6.6% | 10.4% | 2.0% | -20.7%
COc1ccc(OC)c(S(=O)(=O)N2Cc3ccccc3CC2C(=O)Nc2ccc(C(C)=O)cc2)c1 (stereo not given) | -24.3% | -4.2% | · | -11.1%[59 µM] | 3.7% | -17.5%
CCCCOC(=O)Nc1ccc(N2CCCCC2)cc1 | 28.2µM* | ? | -25.1% | 7.94µM* | 27.7% | ?
CC(C)(C)OC(=O)N[C@@H](Cc1ccccc1)c1nnc(SCC(N)=O)o1 | -21.7% | 39.4% | -6.3% | ? | -2.3% | -10.3%
Cc1ccc(-c2csc(N3CCN(c4ccc5nc(-c6ccncc6)n(CCN6CCCCC6)c5c4)CC3)n2)cc1 | 44.7µM* | ? | -28.6% | 35.5µM* | 13.1% | ?
O=C1NC(c2ccco2)Nc2sc3c(c21)CCN(Cc1ccccc1)C3 (stereo not given) | ? | -13.1% | · | 28.2µM* | -3.4% | ?
CC1Cc2ccccc2N1S(=O)(=O)c1nnc(NC(=O)c2cccc(F)c2)s1 (stereo not given) | -28.6% | -9.8% | · | -9.5%[59 µM] | 9.0% | -8.9%
Cc1cccnc1Nc1nc(-c2ccccc2)cs1 | -15.1% | 7.7% | · | 39.8µM* | 0.7% | -21.4%
COC(=O)c1nn(-c2ccc(OC)cc2)c(=O)cc1NN | -1.5%[57.1 µM] | 49.0% | ? | 44.7µM* | 0.0% | -30.8%
CCc1cccc(CC)c1NC(=O)C(CC)n1nc(C)n2c(cc3cc(C)ccc32)c1=O (stereo not given) | 3.0% | 47.3% | · | 11.0%[59 µM] | -4.3% | -12.9%
Cc1cccc(C(=O)N2CCc3cc(CNC(=O)c4ccc(Br)o4)ccc32)c1 | -29.0% | 3.8% | · | -31.9%[59 µM] | 7.9% | -23.9%
Cc1ccc(NC(=O)CSc2cc(=O)n(C)c3ccc(Cl)cc23)c(Br)c1 | -14.5% | 20.8% | · | 6.0%[59 µM] | 0.5% | -20.8%
Nc1nc(CN2CCN(C(=O)c3ccco3)CC2)nc(Nc2cccc(Cl)c2)n1 | -35.7% | 24.1% | -5.5% | 3.0% | -3.5% | ?
CC(=O)c1cccc(NC(=O)CCNS(=O)(=O)c2cccc(C(C)=O)c2)c1 | -10.1% | 34.7% | -3.7% | -13.8%[12.7 µM] | -0.3% | 9.9%
CC#C[C@@]1(O)CC[C@H]2[C@@H]3CCC4=CC(=O)CCC4=C3[C@H](c3ccc(N(C)C)cc3)C[C@]21C | · | · | · | 5.01µM* | · | ·
Cc1c(OC(=O)c2ccc([N+](=O)[O-])cc2)c2c(c[n+]1C)COC(C)(C)OC2 | 50.1µM* | -3.5% | 7.3% | · | -12.7% | ?
Cc1ccc(S(=O)(=O)n2nnc3ccccc32)c(C)c1C | -32.6% | 60.3% | -4.5% | 50.1µM* | -5.1% | ?
N=C1/C(=C\c2ccc(SCc3ccccc3)o2)C(=O)N=C2SC(CC(=O)N3CCOCC3)=NN12 | ? | 5.8% | · | ? | 6.2% | 44.7µM*
